Results published in PubChem BioAssay (NCI).
The panel holds about 83,000 compounds, 20% with a hit somewhere; the sample as a whole holds those more often.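 A percent growth of 40 corresponds to 60% growth inhibition; 0 means no net growth; -100 means all cells died. Active threshold: below 10.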 A number with no mark means an inactive call. Calls of active or inactive are those of the source.

What was measured:
Assay in all cases: NCI-60 one-dose screen, 48 h (100 = growth as untreated, 0 = no growth, -100 = all killed)
SK-MEL-2 melanoma = settings: 10 µM unless noted
EKVX NSCLC = settings: 10 µM unless noted
SN12C renal = settings: 10 µM unless noted
UO-31 renal = settings: 10 µM unless noted
TK-10 renal = settings: 10 µM unless noted
ACHN renal = settings: 10 µM unless noted
CAKI-1 renal = settings: 10 µM
CCRF-CEM leukemia = settings: 10 µM unless noted
MOLT-4 leukemia = settings: 10 µM unless noted
SR leukemia = settings: 10 µM unless noted
RPMI-8226 leukemia = settings: 10 µM unless noted
OVCAR-8 ovarian = settings: 10 µM unless noted
OVCAR-5 ovarian = settings: 10 µM unless noted
OVCAR-4 ovarian = settings: 10 µM unless noted
SK-OV-3 ovarian = settings: 10 µM unless noted
IGROV1 ovarian = settings: 10 µM unless noted
OVCAR-3 ovarian = settings: 10 µM unless noted
HS 578T breast = settings: 10 µM unless noted
NCI/ADR-RES ovarian = settings: 10 µM unless noted
A498 renal = settings: 10 µM unless noted

| Compound | growth (SK-MEL-2 melanoma) | growth (EKVX NSCLC) | growth (SN12C renal) | growth (UO-31 renal) | growth (TK-10 renal) | growth (ACHN renal) | growth (CAKI-1 renal) | growth (CCRF-CEM leukemia) | growth (MOLT-4 leukemia) | growth (SR leukemia) | growth (RPMI-8226 leukemia) | growth (OVCAR-8 ovarian) | growth (OVCAR-5 ovarian) | growth (OVCAR-4 ovarian) | growth (SK-OV-3 ovarian) | growth (IGROV1 ovarian) | growth (OVCAR-3 ovarian) | growth (HS 578T breast) | growth (NCI/ADR-RES ovarian) | growth (A498 renal) |
| --- | --- | --- | --- | --- | --- | --- | --- | --- | --- | --- | --- | --- | --- | --- | --- | --- | --- | --- | --- | --- |
| O=C(Nc1cccc(Cl)c1)Nc1nc2ccc([N+](=O)[O-])cc2s1 | -24.1% (active) | 10% | 4.02% (active) | 7.26% (active) | -2.79% (active) | 5.59% (active) | 3.38% (active) | 9.48% (active) | 2.36% (active) | 2.1% (active) | 3.45% (active) | 7.34% (active) | 26.5% | 4.33% (active) | -1.18% (active) | 14.8% | 9.51% (active) | -5.35% (active) | 2.96% (active) |  |
| CN(C)C(=O)C1=NC(CO)C(=O)N(c2ccc(Cl)cc2)N1 (configuration not stated) | 99% | 99.5% | 105% | 82.5% | 91.1% | 101% | 92% | 104% | 103% | 107% | 101% | 104% | 96.5% | 114% | 114% | 101% | 110% | 104% | 104% |  |
| CC[C@]12C=CCN3CC[C@]4(C(=C(C(=O)OC)C1)Nc1cc5c(cc14)[C@@H]1[C@H](O5)[C@@H](O)[C@@]4(CC)CC(C(=O)OC)=C5Nc6cc(OC)ccc6[C@@]56CCN1[C@@H]46)[C@@H]32 | 32.1% | 19.1% | 16.4% | 11.9% | 14.1% | -42.5% (active) | 2.12% (active) | 5.92% (active) |  | 5.56% (active) |  | 19.5% |  | 31.2% | 25% | 6.73% (active) |  | 11.6% | 12.4% | -65.9% (active) |
| CCOC(=O)c1c(NCC(=O)Nc2cccc([N+](=O)[O-])c2)sc2c1CCCC2 | -43.2% (active) | -22.7% (active) | -28.9% (active) | -17.7% (active) | -33.2% (active) | -60.9% (active) | -20.2% (active) | 8.8% (active) | 5.22% (active) | 11.7% | -10.7% (active) | -18.2% (active) | -45.6% (active) | -45.2% (active) | -67.3% (active) | -19.6% (active) | -39.7% (active) | -14.8% (active) | -36.7% (active) |  |
| Cn1cc(-c2nnc(N)nc2-c2cn(C)c3ccc(F)cc23)c2cc(F)ccc21 | 97% | 101% | 89.2% | 82.6% | 91.4% | 100% | 79.7% | 100% | 79.1% | 85.6% | 106% | 89.6% | 103% | 97.4% | 112% | 101% | 103% | 90.8% | 99.8% |  |
| COc1cc(CNC(=O)/C=C/c2ccccc2)ccc1OCC(=O)NO | 99.6% | 95.2% | 95.8% | 81.8% | 102% | 93.3% | 91.4% | 105% | 95.7% | 97% | 102% | 98.2% | 102% | 108% | 98.9% | 98.1% | 104% | 109% | 96.1% |  |
| Brc1cccc(/C=N/Nc2nc(N/N=C/c3cccc(Br)c3)nc(N3CCOCC3)n2)c1 | 2.64% (active) | 49% | 44.2% | 25.5% | 66.8% | 26.3% | 15.4% | 21% | 10.2% | 7.93% (active) | 34.2% | 37.4% | 72.4% | 54.2% | 92.9% | 42.8% | 42.4% | 66.2% | 41.8% |  |
| COC[C@@]1(C)CC[C@]2(C)CC[C@]3(C)C(=CC[C@@H]4[C@@]5(C)CCCNC(C)(C)[C@@H]5CC[C@]43C)C2C1 (some centres not stated) | 78.1% | 76.9% | 51.6% | 90.4% | 110% | 87.1% | 71.7% | 47.7% | 34.1% | 4.07% (active) | 21.3% | 88.6% | 80% | 65.6% | 104% | 52.3% | 78.3% | 78.5% | 72.6% |  |
| C=C(C)[C@@H]1CC[C@]2(C(=O)NCCCN(CCC#N)CCC#N)CC[C@]3(C)[C@H](CC[C@@H]4[C@@]5(C)CCC(=O)C(C)(C)[C@@H]5CC[C@]43C)[C@@H]12 | 102% | 104% | 94.3% | 95.1% | 101% | 99.9% | 75% | 103% | 88.1% | 95.7% | 103% | 105% | 103% | 105% | 104% | 112% | 118% | 105% | 102% |  |
| N#C/C(=C\c1ccc(-c2ccc(F)cc2)o1)C(=O)Nc1ncc(Cc2ccc(Cl)cc2Cl)s1 | 68.9% | 9.87% (active) | -37.5% (active) | 2.72% (active) | -4.43% (active) | 8.96% (active) | 14.2% | 4.62% (active) | 30.8% |  | 25.3% | 6.14% (active) | 26% | -40.3% (active) | 107% |  |  | 10.7% | 6.32% (active) | 72.1% |
| CCOP(=O)(OCC)OC[C@]12CCC(C)(C)C[C@H]1C1=CC[C@@H]3[C@@]4(C)C/C(=C\c5cccnc5)[C@H](OP(=O)(OCC)OCC)C(C)(C)[C@@H]4CC[C@@]3(C)[C@]1(C)CC2 | 45.1% | 29.9% | 29.3% | 29.9% | 37.3% | 27.8% | 31% | 25.3% | 9.52% (active) | 3.36% (active) | -10.3% (active) | 28.9% | 50.1% | 27.6% | 34.8% | 42.6% | 28.5% | 61.1% | 52.3% |  |
| Cc1ccc(-c2nnc3sc(C4=Cc5ccccc5OC=C4)nn23)cc1 | 104% | 99.4% | 97.3% | 87.3% | 89.1% | 105% | 79.6% | 105% | 82.8% |  | 101% | 89.8% | 98% | 99.2% |  | 109% |  | 112% | 98.2% | 61.6% |
| COC[C@]12CC[C@@H](C)[C@H](C)[C@H]1C1=CC[C@@H]3[C@@]4(C)CCCNC(C)(C)[C@@H]4CC[C@@]3(C)[C@]1(C)CC2 | 58.5% | 57.8% | 23.2% | 60.2% | 61.9% | 30.7% | 35% | 17% | 5.72% (active) | -3.33% (active) | 2.86% (active) | 62.4% | 61.6% | 38% | 85.4% | 30.2% | 41.4% | 74.3% | 44.3% |  |
| O=C(COc1cccc2cccnc12)Nc1ccc(C(=O)/C=C/c2ccc(Cl)cc2)cc1 | 96.2% | 80.9% | 86% | 67.7% | 104% | 94% | 76.2% | 83.3% | 67.7% | 61.1% | 7.02% (active) | 94.4% | 105% | 92% | 105% | 88.8% | 100% | 98.8% | 79.2% |  |
| O=C(NNc1nc2cc(F)ccc2n2cncc12)c1cnccn1 | 36% | 20.3% | 34.2% | 11.7% | 44% | 9.12% (active) | 7.86% (active) | 14.4% | 6.82% (active) | 17% | 25.4% | 21% | 50% | 31.1% | 28.4% | 27.6% | 28.2% | 71.8% | 12.2% |  |
| COc1ccc(Cn2cc3c(c2-c2ccccc2)CCCc2cnoc2-3)cc1 | 80.2% | 69.2% | 79.8% | 57.1% | 91.8% | 58.9% | 46.1% | 61.3% | 61.7% | 21.1% | 59.8% | 78.8% | 80.7% | 90.2% | 83.7% | 51.5% | 22% | 64.9% | 29.8% |  |
